Reference: article PMC5540273 (PLoS ONE, 2017)

Tests used:
Details in all cases: concentration: 1 μM, replicates: in singlicate; n = 1
STK36 = test system: STK36
STK39 = test system: STK39
SYK = test system: SYK
SgK110 = test system: SgK110
TAK1 = test system: T1, TAK1
T1 construct: gene MAP3K7

TAOK1 = test system: TAOK1
TAOK2 = test system: TAOK2
TAOK3 = test system: TAOK3
TBK1 = test system: TBK1
TEC = test system: TEC
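Further: KINOMEscan kinase panel screen.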

| SMILES | %Inh (STK36) [%] | %Inh (STK39) [%] | %Inh (SYK) [%] | %Inh (SgK110) [%] | %Inh (TAK1) [%] | %Inh (TAOK1) [%] | %Inh (TAOK2) [%] | %Inh (TAOK3) [%] | %Inh (TBK1) [%] | %Inh (TEC) [%] |
| --- | --- | --- | --- | --- | --- | --- | --- | --- | --- | --- |
| COc1ccc(Nc2nccc(N3CCC(NC(=O)Nc4cccc(OC)c4)C3)n2)cc1 (centres unmarked) [GSK1379742] | 0 | 5 | 25 | 0 | 0 | 0 | 0 | 0 | 6 | 1 |
| O=C(Nc1n[nH]c2cc(-c3ccoc3)ccc12)C1CC1 [SB-738481] | 13 | 1 | 2 | 0 | 2 | 65 | 27 | 15 | 15 | 0 |
| CN(C)Cc1ccc(-c2ccc3c(Nc4ccc(Oc5ccccn5)cc4)ccnc3c2)o1 [GW567148] | 0 | 0 | 0 | 0 | 23 | 0 | 0 | 0 | 7 | 49 |
| CCc1ccc(-c2ccc3c(c2)-c2c(cnn2C)S(=O)(=O)N3C)cc1 | 0 | 0 | 0 | 0 | 4 | 0 | 0 | 0 | 8 | 0 |
| Nc1ncc(-c2cccnc2)c2scc(-c3ccc4c(c3)CCN4C(=O)Cc3ccccc3)c12 [GSK683281] | 87 | 4 | 34 | 1 | 7 | 0 | 4 | 0 | 14 | 17 |
| CNC(=O)c1ccccc1Nc1nc(Nc2ccc(N3CCOCC3)cc2)ncc1Cl.Cl [GSK1576028] | 85 | 54 | 87 | 90.5 | 96.1 | 98.8 | 83 | 94.2 | 93.1 | 99 |
| C[C@@H](Oc1cc(-n2cnc3cc(-c4ccnc(NCCS(C)(=O)=O)c4)ccc32)sc1C(N)=O)c1ccccc1Cl [GSK907232] | 0 | 13 | 80 | 0 | 0 | 0 | 0 | 0 | 5 | 4 |
| COC(=O)Nc1nc2ccc(Oc3ccc(NC(=O)Nc4cc(C(F)(F)F)ccc4F)cc3)cc2n1C.Cl [GW692089] | 22 | 0 | 52 | 0 | 38 | 0 | 0 | 0 | 0 | 0 |
| CC(C)(C)c1ccc2nccc(Nc3cccc(O)c3)c2c1 [GW856795] | 0 | 14 | 0 | 0 | 23 | 100 | 0 | 59 | 14 | 12 |
| Cn1cc(-c2[nH]c3cc(NC(=O)[C@H](N)C4CCCCC4)cc4c3c2C=NNC4=O)cn1 | 0 | 59 | 55 | 92.1 | 52 | 0 | 0 | 0 | 82 | 43 |
| CC(C)c1nc(-c2cccc(NS(=O)(=O)c3c(F)cccc3F)c2F)c(-c2ccnc(Nc3ccc(N4CCOCC4)nc3)n2)s1 [GSK2008607] | 100 | 48 | 85 | 0 | 76 | 10 | 71 | 19 | 51 | 85 |
| CN(C)S(=O)(=O)c1cc(-c2ccc3nccc(-c4cccc(S(N)(=O)=O)c4)c3c2)cnc1N [GSK1669921] | 0 | 0 | 0 | 0 | 0 | 18 | 0 | 7 | 2 | 12 |
| Nc1ncnc2c1nc(-c1ccccc1)n2-c1ccccc1 [SKF-97293] | 7 | 0 | 6 | 0 | 35 | 38 | 6 | 25 | 24 | 8 |
| Cc1cccc(Nc2nc(N[C@H]3CCNC3)ncc2C(N)=O)c1.Cl [GSK2197149] | 10 | 9 | 81 | 0 | 90 | 39 | 0 | 5 | 18 | 0 |
| COc1cccc(C2=C(Nc3ccc(Cl)c(C(=O)O)c3)C(=O)NC2=O)c1 [SB-390769] | 0 | 13 | 34 | 57 | 0 | 100 | 100 | 100 | 100 | 0 |
| Fc1ccc(-c2ncn(C3CCNCC3)c2-c2ccnc(Oc3ccc(-c4ccccc4)cc3)n2)cc1 [SB-245391] | 8 | 14 | 0 | 0 | 42 | 28 | 6 | 20 | 8 | 5 |

| SMILES | %Inh (STK36) [%] | %Inh (STK39) [%] | %Inh (SYK) [%] | %Inh (SgK110) [%] | %Inh (TAK1) [%] | %Inh (TAOK1) [%] | %Inh (TAOK2) [%] | %Inh (TAOK3) [%] | %Inh (TBK1) [%] | %Inh (TEC) [%] |
| --- | --- | --- | --- | --- | --- | --- | --- | --- | --- | --- |
| COc1ccc(Nc2nccc(NCCNC(=O)c3cc4ccccc4s3)n2)cc1 [GSK1379896] | 0 | 3 | 2 | 24 | 0 | 0 | 0 | 0 | 2 | 0 |
| COc1cccc(NC(=O)NC2CCN(c3ccnc(Nc4cc(OC)c(OC)c(OC)c4)n3)C2)c1 (centres unmarked) [GSK1379763] | 0 | 0 | 28 | 0 | 0 | 0 | 0 | 0 | 38 | 5 |
| Oc1cc(Nc2ccnc3cc(I)ccc23)ccc1F [GW552771] | 0 | 21 | 19 | 0 | 0 | 0 | 0 | 0 | 0 | 12 |
| Cc1ccc(C(=O)Nc2ccc(Nc3ccnc4cc(-c5nccs5)ccc34)cc2O)cc1.Cl [GW494702] | 35 | 0 | 5 | 15 | 0 | 0 | 0 | 0 | 0 | 0 |
| O=C(Nc1n[nH]c2nc(-c3ccc(O)cc3)ccc12)C1CC1 [SB-710363] | 15 | 18 | 25 | 0 | 21 | 98.9 | 79 | 95.9 | 19 | 0 |
| Cl.Cl.NCC(C(=O)Nc1cc(Br)c(-c2ccnc3[nH]ccc23)s1)c1ccccc1 (centres unmarked) [GSK1269851] | 0 | 44 | 7 | 0 | 0 | 0 | 0 | 0 | 7 | 11 |
| O=C(Nc1cccc(-c2nn3ccccc3c2-c2ccnc(Nc3cccc(C(F)(F)F)c3)n2)c1)c1c(F)cccc1F [GSK292658] | 97.8 | 0 | 37 | 68 | 0 | 27 | 3 | 30 | 8 | 83 |
| Cl.Cl.NCC(NC(=O)c1cc(-c2ccccc2)c(-c2ccnc3[nH]ccc23)s1)c1ccccc1 (centres unmarked) [GSK1321561] | 29 | 8 | 5 | 0 | 35 | 4 | 0 | 0 | 24 | 11 |
| CCn1c(-c2nonc2N)nc2c(C#CC(C)(C)O)nc(OC[C@H](N)c3ccccc3)cc21 [GSK943949] | 0 | 5 | 2 | 0 | 18 | 64 | 27 | 3 | 0 | 0 |
| COc1cc(Nc2nccc(-c3c(-c4cccc(NC(=O)c5c(F)cccc5F)c4)nn4ccccc34)n2)cc(OC)c1OC [GSK323521] | 19 | 8 | 28 | 0 | 28 | 0 | 0 | 0 | 3 | 21 |
| CN1CCN(Cc2cccc(-c3ccc4c(Nc5ccc(Oc6ccccc6)cc5)ccnc4c3)c2)CC1 [GW578342] | 0 | 6 | 0 | 6 | 13 | 0 | 0 | 0 | 16 | 70 |
| COCCOCCOc1cc2ncc3c4ccc(C#N)cc4[nH]c3c2cc1OC | 22 | 0 | 5 | 0 | 88 | 0 | 12 | 0 | 89 | 0 |
| CC(=O)N1CCN(c2ccc(Nc3nccc(-c4sc(C(C)C)nc4-c4cccc(NS(=O)(=O)c5cccc(Cl)c5)c4)n3)cn2)CC1 [GSK1660437] | 99.8 | 19 | 61 | 0 | 41 | 0 | 0 | 3 | 2 | 21 |
| COC(=O)Nc1nc2cc(Oc3ccc(NC(=O)Nc4cc(C(F)(F)F)ccc4F)cn3)ccc2[nH]1.Cl.Cl [GW681170] | 0 | 3 | 16 | 0 | 79 | 0 | 0 | 0 | 19 | 0 |
| C[C@@H]1CC[C@@H](C(=O)Nc2ccccc2)CN1c1cc(-c2ccc3c(N)n[nH]c3c2)nc(N)n1 [GSK2286062] | 0 | 0 | 30 | 0 | 0 | 0 | 0 | 10 | 17 | 0 |
| Nc1ncc(-c2ccc3nccc(-c4ccncc4)c3c2)cc1S(=O)(=O)N1CCOCC1 [GSK1627798] | 0 | 0 | 12 | 0 | 0 | 0 | 0 | 0 | 10 | 9 |
